# Assay results published in PubChem BioAssay (NCI).
# “And” between values parts separate entries of the source, which are not always exact repeats. Equal entries are not always repeated. About 83,000 compounds went through this panel and 20% of them were active in at least one assay; those are over-represented in the sample as a whole.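 Single-dose data. Exposure time 48 hours. Values below 10 considered active.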 The source made the active and inactive calls.
# System: MDA-MB-468 breast
# Experiment: NCI-60 one-dose screen, 48 h (100 = growth as untreated, 0 = no growth, -100 = all killed)
# Settings: 10 µM unless noted
row,SMILES,growth
1,Cc1oc2c(C(=O)N/N=C\c3ccc(O)cc3O)c[nH]c2c1C,-11.8% (active)
2,CCOC(=O)c1c(C)nc2c(c1N)C(=O)C(=O)N2CCc1ccc(OC)c(OC)c1,49% (inactive)
3,CCCCCCCCCCCCCCNCc1ccccc1,-29.3% (active)
4,CCc1cccc(-c2ccccc2)c1,106% (inactive)
5,COC(=O)c1ccccc1Cl,109% (inactive)
6,O=C(c1cccc(N2CCOCC2)n1)c1c[nH]c2ccccc12,89.5% (inactive)
7,C=C(C)[C@@H]1CCC[C@]2(C(=O)O)CC[C@]3(C)[C@@H](CC[C@@H]4[C@@]5(C)C/C(=C/c6ccncc6)C(=O)C(C)(C)[C@@H]5CC[C@]43C)[C@@H]12,16.6% (inactive)
8,Cn1c2c(cc(S(=O)(=O)c3ccccc3)c1=O)CCc1c-2cnn1-c1cccc(Cl)c1,67% (inactive)
9,O=C(Nc1ccc(Cl)cc1)Nc1nc2ccc(OC(F)(F)F)cc2o1,89% (inactive)
10,CCn1cc(-c2[nH]c(=S)ncc2-c2ccc(Cl)cc2)c(-c2ccc(Br)cc2)n1,121% (inactive)
11,C#Cc1cccc(NC(=O)c2cccc(NC(=O)CCl)c2)c1,-52.7% [8.25 µM] (active)
12,Oc1ccc(C#CCOc2ccccc2)cc1CNCCN(Cc1ccccn1)Cc1ccccn1,-10.4% (active)
13,CC(=O)N1N=C(CCC(=O)c2nc3ccc([N+](=O)[O-])cc3[nH]2)OC1c1ccc(O)cc1 (stereo not given),108% (inactive)
14,O=C(Cn1nnc2ccccc21)N/N=C/c1ccccc1F,90.8% (inactive)
15,CCN1C(=O)N(CC)C2Nn3c(s/c(=C\c4cccc(F)c4)c3=O)=NC21 (stereo not given),17.8% (inactive)
16,COC1=CC(c2ccc[nH]2)=N/C1=C\c1[nH]c(C)c(C(=O)CCCCC(=O)NC(C)(C)C)c1C,33.9% (inactive)
17,Cc1ccc(/C=C/c2c(C(=O)/C=C/c3ccc(C(F)(F)F)cc3)c(C)nc3ccccc23)cc1,-57.4% (active)
18,CCOC(=O)c1nc(Nc2cc(C)[nH]n2)c2ccccc2n1,54.9% (inactive)
19,Cc1c(C(=O)NCCN2CCOCC2)cn2ncnc(Oc3ccc(NC(=O)Nc4ccc(Cl)c(C(F)(F)F)c4)cc3)c12,-10.4% (active)
20,Cc1cccc(Oc2ccc(Nc3ncnc4ccc(NC(=O)CN5CCN(C)CC5)cc34)cc2Cl)c1,-62.9% (active)

row,SMILES,growth
1,COc1ccccc1C(=O)O/N=C(\N)Cc1cccc2ccccc12,61.6% (inactive)
2,CC(C)(C)N1CCC1CN (stereo not given),97.2% (inactive)
3,O=C1NC(=O)C(=Cc2cn(Cc3ccccn3)c3ccccc23)C(=O)N1,-51.2% (active)
4,Cc1nc2c(-c3cnc(N)nc3)nc(N3CCOCC3)nc2n1C(C)C,-34.6% (active)
5,COC(=O)c1c(C)nc(Nc2nc3ccccc3s2)nc1-c1ccc(Cl)cc1Cl,104% (inactive)
6,CC1(C)CCC[C@]23C(=O)O[C@](O)(C(=O)C4=C[C@@](C)(/C=C/CCCc5ccc6ccc7cccc8ccc5c6c78)CC[C@@]42O)[C@@H]13,-70% (active)
7,O=c1[nH]nc(-c2ccccc2)c2c(-c3ccccc3)onc12,1.46% (active)
8,Cn1cc(-c2nc(-c3c[nH]c4ncccc34)cs2)c2cc(Cl)ccc21,-3.54% (active)
9,O=C(O)CCC(NC(=O)OCc1ccccc1)C(=O)O (stereo not given),101% (inactive)
10,N#Cc1nc(-c2ccccc2)oc1N1CCC(C2(C(F)(F)F)N=N2)CC1,112% (inactive)
11,CN1C(=O)C(N=Nc2ccc([N+](=O)[O-])cc2)SC1=S (stereo not given),84.6% (inactive) and 85.1% (inactive)
12,O=C1CSC(=S)N1/N=C/c1ccc(Cl)s1,105% (inactive)
13,CN1CCN(Cc2ccc(NC(=O)c3cncc(C#Cc4cnc(N)c5ncccc45)c3)cc2C(F)(F)F)CC1,-43.8% (active)
14,Fc1ccccc1-c1cnn2cc(-c3ccccc3)cnc12,124% (inactive)
15,N#Cc1c(Nc2ccc(F)cc2)n[nH]c1-c1cccs1,98.4% (inactive)
16,COc1cc(NC(=O)CCSc2nc3ccc(Cl)cc3c(=O)n2Cc2ccccc2)cc(OC)c1OC,93% (inactive)
17,O=C(OCc1ccc2c(Br)cc(Br)c(O)c2n1)N1CCN(C(=O)c2cc3ccccc3[nH]2)CC1,21.9% (inactive)
18,COc1ccc(C2C3=C(COC3=O)N(CCO)c3cc4c(cc32)OCO4)cc1OC (stereo not given),8.1% (active)
19,CN(C)c1ccc2cc(-c3ccccc3F)c(N)nc2c1,25.6% (inactive)
20,COc1cc(NCCCN)c2ncccc2c1,76% (inactive)
